Screening results (PubChem BioAssay)
Compounds with a hit are over-represented: about 4.3% of the library has one in this group of screens.
Wnt act – activators of Wnt/beta-catenin signaling; hit rate 1.2% among 300,000; Wnt/beta-catenin reporter cell assay, activator, plate reader; activation, % at 9.35 µM; in the data active means activation above about 30%, passing the limit was not always enough; inconclusive means no clear call, values can overlap the other calls;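 further: 0% = neutral control wells and 100% = positive control wells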
esBAF inh – blocks esBAF chromatin remodeling in mouse ES cells; Bmi1-luciferase knock-in reporter, 24 h; 100% = twice the neutral-well signal; reporter increase, % at 12.5 µM; hit rate 2% among 350,000; in the data active means activation above about 40%; inconclusive means no clear call, values can overlap the other calls;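 further: 0% = median of the plate's neutral control wells and 100% = double that signal; a rise in the Bmi1 reporter signal indicates esBAF inhibition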
HSF1 inhib – HSF1 inhibition; NIH3T3-HGL HSE-luciferase, MG132-induced, luminescence 8 h; stronger effect = lower value; activity change, negative = inhibition, % at 7.5 µM (by protocol); hit rate 0.77% among 300,000; AID 2098;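 active means more than half of replicate wells show activity change below -50%, luminescence cut by over half; inconclusive means some wells, but at most half, below -50%; inactive means no replicate well below -50%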;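 further: luciferase reports HSF-1 transcriptional activity via heat shock element; 0% = median of DMSO wells and -100% = zero luminescence signal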
SMARCA2 act – increases SMARCA2 function in MMTV reporter cells; activation, % at 9.1 µM; MG213 cells, MMTV-luciferase reporter, dexamethasone, overnight; AID 652017; hit rate 1% among 370,000; in the data active means activation above about 7.8%;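 further: 0% = vehicle wells and 100% = reference activator wells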
MITF TRPM1 HTS – MITF TRPM1 promoter activation in melanoma cells. SK-MEL-5 TRPM1-promoter luciferase, 24 h; % of positive control, neutral wells = 0. activation, % at 12.5 µM. hit rate 0.75% among 300,000;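 active means mean activation of at least 80% with every replicate also reaching 80%; inconclusive means mean reaches 80% but some replicate falls short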;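 further: 0% = neutral control wells and 100% = parthenolide positive control wells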
HSF1 activator – increases HSF-1 driven luciferase reporter signal. NIH3T3-HGL HSF-1 luciferase reporter, MG132, 8 h; 100% = twice DMSO control signal. activation, % at 9 µM. hit rate 1.7% among 300,000;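 active means mean replicate activation of at least 50% with a set share of replicates each reaching 50%; inconclusive means only one of those two conditions met; inactive means mean below 50% and too few replicates reaching it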;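 further: 0% = median of the neutral control wells and 100% = twice that signal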
esBAF Ring1 qPCR – confirmation of esBAF inhibitors: Ring1 de-repression in mouse ESCs; shares compounds with esBAF inh; mouse ESC E14, Ring1 mRNA RT-qPCR fold change; fold change at 33 µM; 550 tested, under 10 active; AID 743176;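 active means Ring1 gene expression raised more than 2-fold over untreated cells in both replicates at either tested dose; inconclusive means only one replicate above 2-fold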;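 further: Ring1 transcript normalised to actin housekeeping signal by TaqMan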
Fgf4 repress – confirmation of esBAF inhibitors: Fgf4 repression in mouse ESCs; Fgf4 expression fold change at 33 µM; mouse ESC E14, Fgf4 mRNA qPCR fold change; stronger effect = lower value; hit rate 4% among 550; shares compounds with esBAF inh;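 active means Fgf4 expression under 0.8 fold of control in both repeat measurements at one or both tested doses; inconclusive means under 0.8 fold in just a single repeat measurement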;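 further: Fgf4 transcript normalised to actin in duplex TaqMan qPCR; cells exposed to compound for 24 h before lysis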
esBAF Bmi1 qPCR – confirmation of esBAF inhibitors: Bmi1 de-repression in mouse ESCs | shares compounds with esBAF inh | mouse ESE14 ES cells, Bmi1 mRNA qPCR fold; stronger effect = higher value | fold change at 33 µM | 550 tested, under 10 active | AID 743180;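 active means Bmi1 expression fold change above 6 at either tested concentration, seen in replicate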
A549 tox SP – A549 cell cytotoxicity; shares compounds with esBAF inh; plate reader; cell viability change % (negative = cytotoxic), % at 25 µM, hits read low; 550 tested, under 10 active; call rule not given here
HepG2 tox SP – HepG2 cell cytotoxicity at single point. shares compounds with esBAF inh. plate reader; stronger effect = lower value. activity change, negative = inhibition, % at 25 µM. hit rate 4% among 550. AID 743189; in the data active means activity change below about -50%
HEK293 cytotox SP – cytotoxicity in HEK293 cells | shares compounds with esBAF inh | plate reader | activity change, negative = inhibition, % at 25 µM, hits read low | hit rate 3% among 550 | AID 743190; in the data active means activity change below about -38%, passing the limit was not always enough
* marks the source's active call; other numbers are inactive results; u = inconclusive; x = not tested or not shown.

SMILES	Wnt act	esBAF inh	HSF1 inhib	SMARCA2 act	MITF TRPM1 HTS	HSF1 activator	others
COC(=O)CSC1=C(C#N)C(c2cccc(OC)c2)CC(=O)N1 (stereo unspecified)	-1	6	0	-4	-10	-6
COc1ccc(-c2nnn(Cc3ccccc3)n2)cc1	15	79*	28	3	36	46	esBAF Ring1 qPCR=1.1;Fgf4 repress=0.87;esBAF Bmi1 qPCR=1.3;A549 tox SP=-4;HepG2 tox SP=-1;HEK293 cytotox SP=3
CCOC(=O)Nc1ccc(OC)c([N+](=O)[O-])c1	2	-4	4	0	-9	-12
COc1ccc(S(=O)(=O)N(C)C[C@H]2Oc3ccc(N(C)C)cc3C(=O)N([C@H](C)CO)C[C@H]2C)cc1	x	-6	x	x	x	x
O=C(CCc1nnc(C2(c3ccc(Cl)cc3)CCC2)o1)N1CCCC1	29	65*	12	7	43	24	esBAF Ring1 qPCR=0.9;Fgf4 repress=0.94;esBAF Bmi1 qPCR=1.3;A549 tox SP=-12;HepG2 tox SP=-12;HEK293 cytotox SP=-18
C=CCn1cccc(C(=O)Nc2ccc(Cl)cc2)c1=O	15	63*	14	-2	82*	31	esBAF Ring1 qPCR=1.2;Fgf4 repress=0.94;esBAF Bmi1 qPCR=1.2;A549 tox SP=6;HepG2 tox SP=-20;HEK293 cytotox SP=-15
CCCS(=O)(=O)N1CCC(C(=O)NC2CCC(C)CC2)CC1 (stereo unspecified)	x	56*	-6	3	74	-2	esBAF Ring1 qPCR=1.1;Fgf4 repress=0.89;esBAF Bmi1 qPCR=1.3;A549 tox SP=-8;HepG2 tox SP=-22;HEK293 cytotox SP=-7
O=C(c1csc(Nc2ccccc2Cl)n1)N1CCCC1	x	54*	10	2	x	14	esBAF Ring1 qPCR=1.1;Fgf4 repress=0.93;esBAF Bmi1 qPCR=1.1;A549 tox SP=3;HepG2 tox SP=-35;HEK293 cytotox SP=-2
Cc1cccc(-n2nnc(C(=O)Nc3ccc(F)cc3)c2N)c1	x	62*	14	1	x	45	esBAF Ring1 qPCR=0.94;Fgf4 repress=0.84;esBAF Bmi1 qPCR=1.9;A549 tox SP=-4;HepG2 tox SP=-38;HEK293 cytotox SP=-11
O=C(NCc1ccccn1)Nc1ccc(Br)cc1Cl	24	56*	25	6	u	27	esBAF Ring1 qPCR=1.1;Fgf4 repress=0.92;esBAF Bmi1 qPCR=0.98;A549 tox SP=5;HepG2 tox SP=44;HEK293 cytotox SP=7
CC(C)c1ccc(CNNC(=O)c2ccccc2)cc1	26	70*	8	4	70	15	esBAF Ring1 qPCR=0.92;Fgf4 repress=0.89;esBAF Bmi1 qPCR=2.6;A549 tox SP=-6;HepG2 tox SP=6;HEK293 cytotox SP=-5
COc1ccc(C(=O)Nc2cc3c4c(c2)CC(=O)N4CCC3)c(OC)c1	x	67*	17	x	86*	27	esBAF Ring1 qPCR=0.98;Fgf4 repress=0.89;esBAF Bmi1 qPCR=1.6;A549 tox SP=-10;HepG2 tox SP=-24;HEK293 cytotox SP=-15
CNC(=O)C[C@H]1CC[C@@H]2[C@H](COc3ccc(NC(=O)c4cc(C)on4)cc3C(=O)N2C)O1	x	3	x	x	x	x
CN1C(=O)c2cc(NC(=O)C3CCCC3)ccc2OC[C@H]2O[C@@H](CC(=O)Nc3ccccc3)CC[C@H]21	x	6	x	x	x	x
COC(=O)Cc1ccc(OCc2ccc(Cl)nc2)cc1	-2	59*	21	7	95*	13	esBAF Ring1 qPCR=1.2;Fgf4 repress=0.91;esBAF Bmi1 qPCR=1.8;A549 tox SP=0;HepG2 tox SP=-30;HEK293 cytotox SP=-4
Cc1ccc2c(CN(C)Cc3cccc(F)c3)cc(=O)oc2c1	0	90*	28	3	88*	40	esBAF Ring1 qPCR=0.97;Fgf4 repress=u;esBAF Bmi1 qPCR=1.6;A549 tox SP=4;HepG2 tox SP=-6;HEK293 cytotox SP=-11
COc1ccccc1-c1ccc2n(c1=O)C[C@H]1[C@H](CO)[C@@H](C(=O)NCCCN(C)C)N(C(C)=O)[C@@H]21	x	-1	x	x	x	x
Cc1noc(C)c1NC(=O)N(C)C[C@@H]1OCCCC[C@@H](C)Oc2ccc(NC(=O)NC3CCCCC3)cc2C(=O)N([C@H](C)CO)C[C@H]1C	x	12	x	x	x	x
CCCNC(=O)N1C[C@@H](O)COC[C@H]2O[C@@H](CC(=O)NCc3ccncn3)CC[C@@H]21	x	-3	x	x	x	x
Cc1cc(Cl)c(O)c(-n2nc3ccccc3n2)c1	-3	61*	-14	2	65	-16	esBAF Ring1 qPCR=0.94;Fgf4 repress=0.96;esBAF Bmi1 qPCR=1.2;A549 tox SP=5;HepG2 tox SP=-38;HEK293 cytotox SP=4
CC(=O)Nc1ccc2c(c1)C(=O)N(C)[C@H]1CC[C@@H](CC(=O)NCc3ccccc3)O[C@H]1CO2	x	-4	x	x	x	x
CC(=O)Oc1ccc(-c2csc(Nc3ccc(Cl)cn3)n2)cc1	8	59*	17	1	x	31	esBAF Ring1 qPCR=1.4;Fgf4 repress=0.9;esBAF Bmi1 qPCR=1.7;A549 tox SP=-9;HepG2 tox SP=-12;HEK293 cytotox SP=-1
CCS(=O)(=O)n1nc(-c2ccc(Cl)cc2)nc1SC	x	57*	15	5	66	28	esBAF Ring1 qPCR=1.2;Fgf4 repress=0.9;esBAF Bmi1 qPCR=1.2;A549 tox SP=-15;HepG2 tox SP=21;HEK293 cytotox SP=-20
CCOC(=O)C1=C(C)NC(C)=C(C(=O)OCC)C1c1ccncc1	-4	x	x	-9	x	x
O=C(CC(F)(F)F)N1C[C@@H]2[C@H](c3ccccc31)[C@@H](CO)N2C(=O)C1CC1	x	-1	x	x	x	x
SMILES	Wnt act	esBAF inh	HSF1 inhib	SMARCA2 act	MITF TRPM1 HTS	HSF1 activator	others
CC(=O)N(/N=C1\Sc2ccccc2C1=O)c1ccccc1	x	81*	x	5	x	x	esBAF Ring1 qPCR=1.1;esBAF Bmi1 qPCR=1.2;A549 tox SP=-3;HepG2 tox SP=-1;HEK293 cytotox SP=-12
CN(C)c1ccc(-n2cc3c(=O)n(C)c(=O)n(C)c3c2)cc1	x	71*	3	6	70	-11
N#C[C@H]1[C@H](c2ccc(-c3cccnc3)cc2)[C@@H](CO)N1C(=O)C1CCC1	x	8	x	x	x	x
COc1ccc(Br)cc1/C=C/c1ccc2cccc(O)c2n1	2	7	-7	2	-9	-5
COc1ccc(Cl)c(-c2cc(C(=O)Nc3ccc(F)cc3)[nH]n2)c1	2	69*	x	3	x	x	esBAF Ring1 qPCR=1.4;Fgf4 repress=0.85;esBAF Bmi1 qPCR=1.5;A549 tox SP=10;HepG2 tox SP=12;HEK293 cytotox SP=10
CCOc1cc(/C=N/N=C/c2ccc(O)c(OCC)c2)ccc1O	-2	5	-5	-3	-12	-13
Cc1ccc(C(=O)NCC(=O)Nc2ccc3c(c2)CCC3)cc1	-2	72*	x	2	46	x	esBAF Ring1 qPCR=0.89;Fgf4 repress=0.88;esBAF Bmi1 qPCR=1.4;A549 tox SP=-2;HepG2 tox SP=-8;HEK293 cytotox SP=-8
Cc1cc2oc(=O)cc(CN(C)Cc3ccccc3F)c2cc1Cl	9	64*	27	-1	60	u	esBAF Ring1 qPCR=1.3;Fgf4 repress=0.65*;esBAF Bmi1 qPCR=1.5;A549 tox SP=3;HepG2 tox SP=-1;HEK293 cytotox SP=-2
NC(=O)c1sc2nc(-c3cccs3)ccc2c1N	13	59*	9	6	14	8	esBAF Ring1 qPCR=0.99;Fgf4 repress=0.94;esBAF Bmi1 qPCR=1.2;A549 tox SP=-9;HepG2 tox SP=-26;HEK293 cytotox SP=-9
O=C(/C=C/c1ccc2c(c1)OCO2)Nc1nncs1	61*	x	22	6	x	53*
COCCCNC(=S)NNC(=O)c1ccc(C(C)(C)C)cc1	1	x	-10	-1	3	18
C[C@@H]1CCCCO[C@H](CN(C)CC2CCCCC2)[C@H](C)CN([C@@H](C)CO)C(=O)c2cc(NC(=O)Cc3ccccc3)ccc2O1	x	-6	x	x	x	x
CCCc1cc(=O)oc2c3c(cc(OCC(=O)N[C@@H](CSC)C(=O)O)c12)OC(C)(C)CC3	1	2	-10	0	1	-28
Cc1cccc2cc3c(N)c(C(=O)N4CCOCC4)sc3nc12	23	38	36	2	17	81*
Cc1ccc(N2C(=O)c3ccc(N)cc3C2=O)cc1	69*	67*	22	6	x	28
C[C@@H]1CN([C@@H](C)CO)C(=O)c2cc(NS(=O)(=O)c3ccc(Cl)cc3)ccc2O[C@H]1CN(C)C	x	6	x	x	x	x
COc1ccc(N=C2C(=O)Nc3ccccc32)cc1	x	10	-25	-1	-2	-27
